Records with an inconclusive call do not appear. A call without a number means that no potency is given here. Activity calls are given as the source filed them. The rule behind the calls is not given here.
Test: qHTS assay to identify small molecule antagonists of the estrogen related receptor signaling pathway with the pleiotropic PPARgamma coactivator (PGC) from Tox21 10K library (AID 1224841); note: actives are mostly falling curves and most rising ones were filed inactive; nearly all actives have a fitted effect of over 50% in size
Details: PGC/ERR reporter cell line, ONE-Glo luciferase, 18 h; series mostly up to 92.4 µM
Text: U.S. Tox21 Program National Center for Advancing Translational Sciences [NCATS] NIH Chemical Genomics Center [NCGC] U.S. Environmental Protection Agency [EPA] National Institutes of Environmental Health Sciences [NIEHS] National Toxicology Program [NTP] U.S. Food and Drug Administration [FDA] Tox21 Assay Overview: Estrogen related receptors (ERRs), the first orphan nuclear receptors discovered, play an important role in the control of cellular energy metabolism. ERRs are required for high-energy production in response to the environmental challenges. The pleiotropic PPARgamma coactivator (PGC) is a major partner of ERR and a key regulator in energy homeostasis. Together they have been implicated in the etiology of metabolic disorders such as Type 2 diabetes and metabolic syndrome. ERR-alpha was also identified as an adverse marker for breast cancer progression; ERR-alpha-positive tumors have a poor prognosis. To screen and to identify environmental compounds that perturb the ERR and PGC/ERR signaling pathways could provide valuable information for potential therapeutic or preventive measures in the treatment of metabolic disease. For identifying PGC/ERR antagonists, PGC/ERR cell line (provided by NTP) has been used to screen Tox21 10K library.
Tox21 Assay Protocol Summary: The PGC/ERR cells were dispensed at 2,000 cells/5 ul/well in 1536-well white plates using a Multidrop dispenser. After the assay plates were incubated at a 37 C/5% CO2 incubator for 6 hours, 23 nL of compounds dissolved in DMSO, positive and negative controls or DMSO only was transferred to the assay plate by a pin tool. The plates were incubated at 37 C for 18 hours. 4 ul/well of One-Glo reagent was added into the assay plates using a Flying Reagent Dispenser. After 30-minute incubation at room temperature, the luminescence intensity in the plates was measured using a ViewLux plate reader.
In the case of `CC(CC=O)CCCC(C)(C)O` (stereo not given), the Potency is reported as “inactive”. For `O=C1c2ccccc2C(=O)N1CCl`, the Potency was “inactive”. For `CCCCOCCOC(=O)COc1nc(Cl)c(Cl)cc1Cl`, the Potency was “inactive”. For `COc1ccc(OC)c(Cl)c1`, the Potency was “inactive”. In the case of `C#CC(C)N(C)C(=O)Nc1ccc(Cl)cc1` (stereo not given), the Potency is reported as “inactive”. With `CCc1ccc(C=O)cc1` the Potency was “inactive”. With `C=C(C)C(=O)OCCOP(=O)(O)OCCOC(=O)C(=C)C` the Potency was “inactive”. For `CC/C=C\CC1=C(C)CCC1=O`, the Potency was “inactive”. With `Cc1ccccc1OCC(O)CO` (stereo not given) the Potency was “inactive”. In the case of `CCCCCCCCOS(=O)(=O)O`, the Potency is reported as “inactive”. In the case of `Cc1cc2cc3c(C)cc(=O)oc3c(C)c2o1`, the Potency is reported as “inactive”. For `O=C(CS(=O)Cc1ccco1)NC/C=C\COc1cc(CN2CCCCC2)ccn1` (stereo not given), the Potency was “inactive”. In the case of `Nc1ccc(S(=O)(=O)Nc2ccc(Cl)nn2)cc1`, the Potency is reported as “inactive”. With `CCO[Si](CCCS)(OCC)OCC` the Potency was “inactive”. For `COP(=O)(OC)OC(c1ccc(Cl)cc1)P(=O)(OC)OC` (stereo not given), the Potency was “inactive”. For `O=C(c1ccc(O)cc1)c1ccc(O)c(O)c1O`, the Potency was “inactive”. With `Cc1ccsc1/C=C/C1=NCCCN1C` the Potency was “inactive”. With `O=C1c2cccc3c2[C@H](CCC3)CN1[C@@H]1CN2CCC1CC2` the Potency was “inactive”. For `CC(C)(C)OC(=O)c1ccc(O)cc1`, the Potency was “inactive”. In the case of `COc1ccc(C2CNC(=O)C2)cc1OC1CCCC1` (stereo not given), the Potency is reported as “inactive”. In the case of `C[C@@H](Oc1ccc(CNC(=O)c2cccnc2Oc2ccc3c(c2)OCO3)c(F)c1)C(=O)O`, the Potency is reported as “inactive”. In the case of `CCCC(=O)C(C)=O`, the Potency is reported as “inactive”. In the case of `CCNC(=O)C1CC(C)CCC1C(C)C` (stereo not given), the Potency is reported as “inactive”. With `NC(CO)C(=O)NNCc1ccc(O)c(O)c1O` (stereo not given) the Potency was “inactive”. With `Cc1c(I)c(=O)n(-c2ccccc2)n1C` the Potency was “inactive”. In the case of `CC(=O)NCc1c(I)c(NC(C)=O)c(I)c(C(=O)O)c1I`, the Potency is reported as “inactive”. With `CCCCCCOC(=O)CC` the Potency was “inactive”. With `Cc1ccccc1N=O` the Potency was “inactive”. For `CCCCC(CC)COCCO` (stereo not given), the Potency was “inactive”. In the case of `Cc1cc(Cl)c(C)cc1Cl`, the Potency is reported as “inactive”. With `N[C@@H](CCC(=O)Nc1ccc([N+](=O)[O-])cc1)C(=O)O` the Potency was “inactive”. With `COC(=O)[C@@H]1[C@H]2C[C@H]3c4[nH]c5ccccc5c4CCN3C[C@@H]2CC[C@@H]1O` the Potency was “inactive”. With `BrCCCCCBr` the Potency was “inactive”. For `BrCc1cccc(Oc2ccccc2)c1`, the Potency was “inactive”. In the case of `CCn1ccc(NS(=O)(=O)c2ccc(N)cc2)nc1=O`, the Potency is reported as “inactive”. In the case of `Cc1ccc(S(=O)(=O)O)c(C)c1`, the Potency is reported as “inactive”. In the case of `COC(=O)c1ccccc1C(=O)c1ccc(OCCN2CCCCC2)cc1`, the Potency is reported as “inactive”. In the case of `CCOc1cc(NC(C)=O)ccc1C(=O)OC`, the Potency is reported as “inactive”. With `C[Si](C)(C)C` the Potency was “inactive”. With `N#Cc1ccc(C(=O)O)cc1` the Potency was “inactive”.

— PubChem BioAssay (Tox21)
